Assay results reported in PubChem BioAssay.
Several values for one entry are separate records, joined by “and”; a condition that tells them apart may be missing. Equal values may be shown once. Activity calls are given as the source filed them. Unless noted, no rule for the calls is given here.

Test: viability loss with induced miR-34 in A549 – imaging, A549 dox-inducible miR-34, nuclei and caspase counts, primary screen (AID 1347080)
Conditions: A549 miR-34 inducible, Hoechst nuclei count, 48 h; measured here: total cells without miR-34 induction

Row | SMILES | cell count
1 | C/C(=C\C(=O)OCCCCCCCCC(=O)O)C[C@@H]1OC[C@H](C[C@@H]2O[C@H]2[C@@H](C)[C@H](C)O)[C@@H](O)[C@H]1O | 8160
2 | C[C@H]1O[C@H](O[C@H]2[C@H](O)[C@@H](O)[C@@H](O[C@H]3[C@H](O)[C@@H](O)C(O)O[C@@H]3CO)O[C@@H]2CO)[C@H](O)[C@@H](O)[C@@H]1N[C@H]1C=C(CO)[C@@H](O)[C@H](O)[C@H]1O (some centres undefined) | 12200
3 | CCCCN1CCCC1CNC(=O)c1cc(C#N)c2ccccc2c1OC (centres undefined) | 10400 and 9080
4 | COc1ccc2[nH]c(S(=O)Cc3ncc(C)c(OC)c3C)nc2c1 (centres undefined) | 8760 and 8050
5 | CN1[C@@H]2CCC[C@H]1CC(NC(=O)c1nn(C)c3ccccc13)C2 (some centres undefined) | 10600
6 | COc1c(N2C[C@@H]3CCCN[C@@H]3C2)c(F)cc2c(=O)c(C(=O)O)cn(C3CC3)c12 | 7410
7 | CC(Cc1ccc(O)c(O)c1)(NN)C(=O)O (centres undefined) | 10100 and 12600

Test: chitosan synthesis blockers in C. neoformans – flow cytometry, Cibacron Brilliant Red staining (AID 1347148);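 also: compound exposure lasted three days at 37 degrees C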
Conditions: Cryptococcus neoformans chitosan, stronger effect = lower value; at 10 µM unless noted

Row | SMILES | fold fluorescence
8 | CC(C)C[C@H](NC(=O)[C@@H](O)[C@H](N)Cc1ccccc1)C(=O)O | 3.88 [at 162.1 µM] (inactive)
9 | Cc1c(C(=O)NN2CCCCC2)nn(-c2ccc(Cl)cc2Cl)c1-c1ccc(I)cc1 | 6.03 (inactive)
10 | Cc1cccc(CCN2CCC(C(=O)c3ccc(NS(C)(=O)=O)cc3)CC2)n1 | 4.01 [at 124.5 µM] (inactive)

Test: compounds altering HSF1 focus formation in cells – imaging, Selleck Cancer Library (AID 1347162; in the data active = plate-normalised HSF1 focus index below about 0.46)
Conditions: human cells, HSF1 nuclear foci imaging, at 10 µM; SSMD: measured here: HSF1 foci SSMD mean; cell count: measured here: cell number; plate-normalised HSF1 focus index: stronger effect = lower value

Row | SMILES | cell count | plate-normalised HSF1 focus index | SSMD
11 | O=C1CN2Cc3c(ccc(Cl)c3Cl)N=C2N1 | 7390 and 7000 | 1.08 (inactive) and 1.14 (inactive) | 2.08 and 2.35
12 | CC(C)C[C@H](NC(=O)[C@@H](O)[C@H](N)Cc1ccccc1)C(=O)O | 7080 | 1.13 (inactive) | 2.45
13 | O=C(c1ccc(OCCN2CCCCC2)cc1)c1c(-c2ccc(O)cc2)sc2cc(O)ccc12 | 6850 | 1.11 (inactive) | 2.22
14 | CN(C)CCOc1ccc(/C(=C(/CCCl)c2ccccc2)c2ccccc2)cc1 | 3260 | 0.417 (inactive) | -11.1

Test: blockers of cellular phospholipid synthesis – cell-based, LOPAC library, screen 4, primary screen (AID 1347384)
Conditions: animal cells, phospholipid biosynthesis inhibition screen; at 10 µM

Row | SMILES | outcome
15 | O=c1[nH]c(=O)n(C2CCCO2)cc1F (centres undefined) | inactive
16 | CC(C)C[C@H](NC(=O)[C@@H](O)[C@H](N)Cc1ccccc1)C(=O)O | inactive
17 | C[C@@H](c1ncncc1F)[C@](O)(Cn1cncn1)c1ccc(F)cc1F | inactive
18 | CN(C)CCCC1(c2ccc(F)cc2)OCc2cc(C#N)ccc21 (centres undefined) | inactive
19 | CC(C)NCC(O)c1ccc(NS(C)(=O)=O)cc1 (centres undefined) | inactive
20 | CC(=O)NC[C@H]1CN(c2ccc(N3CCOCC3)c(F)c2)C(=O)O1 | inactive
21 | O=C(c1ccc(OCCN2CCCCC2)cc1)c1c(-c2ccc(O)cc2)sc2cc(O)ccc12 | inactive
22 | NCC(O)c1ccc(O)c(O)c1 (centres undefined) | inactive
23 | Cc1cnc(C(=O)NCCc2ccc(S(=O)(=O)NC(=O)NC3CCCCC3)cc2)cn1 | inactive
24 | CCN(CC)CC#CCOC(=O)C(O)(c1ccccc1)C1CCCCC1 (centres undefined) | inactive
25 | COc1nc(C)nc(Cl)c1NC1=NCCN1 | inactive
26 | Cc1cc2c(s1)Nc1ccccc1N=C2N1CCN(C)CC1 | inactive
